Reference: ChEMBL document CHEMBL3988442, “University of Dundee, Small-Polar-MMV Screening Library” (2021)

How the values were obtained:
[1] = target: T1, Aspartate--tRNA(Asp/Asn) ligase (Mycobacterium tuberculosis (strain ATCC 25618 / H37Rv)) (UniProt P9WFW3); test: Assay for Asp RNA synthetase-1 from Mycobacterium tuberculosis; format: functional; parameters: scale not given: direction of the effect not stated beside the values; settings: 30 µM; further: in the data most compounds retested in dose-response had high values
T1 sequence (whole entry): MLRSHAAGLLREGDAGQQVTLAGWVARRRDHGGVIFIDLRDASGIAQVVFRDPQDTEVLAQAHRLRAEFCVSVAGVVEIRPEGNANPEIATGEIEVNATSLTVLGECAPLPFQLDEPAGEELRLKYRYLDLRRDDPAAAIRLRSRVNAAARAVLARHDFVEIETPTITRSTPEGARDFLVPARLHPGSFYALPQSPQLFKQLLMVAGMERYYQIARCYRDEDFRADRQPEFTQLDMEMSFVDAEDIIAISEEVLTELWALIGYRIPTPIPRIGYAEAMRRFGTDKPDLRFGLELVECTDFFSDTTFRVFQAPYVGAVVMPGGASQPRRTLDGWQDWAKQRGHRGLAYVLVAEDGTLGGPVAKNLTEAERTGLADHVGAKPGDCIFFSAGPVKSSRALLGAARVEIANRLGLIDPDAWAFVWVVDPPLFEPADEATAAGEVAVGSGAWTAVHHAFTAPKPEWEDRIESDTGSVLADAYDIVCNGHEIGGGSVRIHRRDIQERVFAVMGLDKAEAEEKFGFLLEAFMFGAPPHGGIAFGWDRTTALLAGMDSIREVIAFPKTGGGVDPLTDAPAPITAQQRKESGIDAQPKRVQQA

[2] = target: Shiga toxin 2 (Escherichia coli O157:H7) (UniProt P09385+P09386); test: E. coli 0.157:H7 Shiga Toxin SOP - stx2 screening assay; format: functional; parameters: scale not given: direction of the effect not stated beside the values; settings: 30 µM

Row | Compound | Percent Effect [1] [%] | Percent Effect [2] [%]
1 | CCc1ccc(NC(=O)C2OC(c3cccs3)=NN2C(C)=O)cc1 (centres undefined) | -1.78 | -90
2 | CCc1nnsc1C(=O)N1CCCN(Cc2cnn(C)c2)CC1 | 3.06 | 7.82
3 | NC(=O)c1ccc(CN2CCCC(N3CCCC3)C2)cc1 (centres undefined) | -1.17 | -4.76
4 | Cc1cc(CN2Cc3ccccc3CC2c2nnc(C)o2)on1 (centres undefined) | -0.894 | 8.24
5 | O=C(CCCNc1ncccn1)N1CCCC(n2cccn2)C1 (centres undefined) | 3.16 | 1.16
6 | CCc1nc(CN(C)CC(c2cccs2)N2CCOCC2)no1 (centres undefined) | -4.22 | -5.08
7 | CNC(=O)c1cccc(NC(=O)CN2CCN(S(C)(=O)=O)CC2)c1 | -5.52 | 1.24
8 | CCCN(CC(=O)NC)C(=O)c1ccc(-c2ccsc2)nc1C | -3.29 | -2.59
9 | CCn1c(CN2CCCN(C(=O)OC)CC2)nc2c(F)cccc21 | -0.656 | 36.3
10 | O=C(NCCNc1ncccn1)C1CC(=O)N(CC(F)(F)F)C1 (centres undefined) | -6.31 | 20.8
11 | Cc1cnn(CC2CCCN2C(=O)c2ccc3nnc(C)n3c2)c1 (centres undefined) | 0.189 | -37.5
12 | COCC(=O)N1CCC(c2cccc(Cc3ccc(F)cc3)n2)CC1 | 1.18 | -10.6
13 | Cc1cnn(CCNCc2nc(-c3ccccc3Cl)no2)c1 | -2.88 | -10.8
14 | CCOCC1CN(C(=O)c2cscn2)Cc2nnn(CC3CC3)c21 (centres undefined) | -4.51 | -6.48
15 | Cc1ccsc1C(=O)N1CC(C(=O)NCC2CC2)C2(CCOCC2)C1 (centres undefined) | 8.9 | -7.68
16 | Cc1cccc2[nH]c(C3CCN(C(=O)c4ccnn4C)CC3)nc12 | -0.0892 | -69.6
17 | Cc1ccc(-c2noc(CN3CCOC(CN(C)C)C3)n2)cc1F (centres undefined) | 3.61 | 24.6
